From PubChem BioAssay (NCI)
Compounds without any hit were thinned out: in the full panel of roughly 83,000, 20% have a hit.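 48-hour exposure, single concentration, 96-well plates; percent growth endpoint where 0 means no net growth. Active: below 10.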 Values without a mark were called inactive. Calls of active or inactive are those of the source.

Tested on: MDA-MB-435 melanoma
Assay: NCI-60 one-dose screen, 48 h (100 = growth as untreated, 0 = no growth, -100 = all killed)
Conditions: 10 µM unless noted
Procedure: Growth inhibition of the MDA-MB-435 human Melanoma tumor cell line is measured as a screen for anti-cancer activity. Cells are grown in 96 well plates and exposed to the test compound for 48 hours. Compounds are tested at a single concentration, which is 10^-5 M for most compounds. The reported endpoint is percent growth (GI% or GIPRCNT), where numbers from 0 - 100% represent growth inhibition, and numbers from -100% - 0 represent cell death. For example, a value of 40 represents 60% growth inhibition. A value of 0 means no net growth occurred over the course of the experiment. A value of -40 indicates 40% of cells at the beginning of the experiment died by the end of the experiment. A value of -100 means all cells are dead at the end of the experiment.
NCI-60 Human Tumor Cell Lines Screen was performed using the standard one-dose NCI protocol, which is described in more detail at https://dtp.cancer.gov/discovery_development/nci-60/default.htm.
Compounds with GIPRCNT values below 10 were considered active. Activity score was based on GIPRCNT using the following formula: […]
Score is 0 for GIPRCNT values of 100 or above, 50 for GIPRCNT values of 0, and 100 for GIPRCNT values of -100.

First: COc1nccc2c(Sc3ccccc3)nc(N)nc12
Second: COc1ccc(-c2nc3ccccc3n3cccc23)cc1
The growth of the first is lower: 110% for the first, 126% for the second.

Compared with `CC(=O)Cc1ccccn1`, `COc1ccccc1/C=C/C(=O)CCC(=O)O` is higher in growth: 102% for the first, 108% for the second.

Compared with `COc1cc(C2CC(c3ccc(C)cc3)=NN2C=O)ccc1Oc1ccnc2cc(Cl)ccc12` (stereo not given), `COc1cc2c(=O)n(CCCN(C)C)c3c4cc[nH]c4ncc3c2cc1OC` is lower in growth: 99% for the first, 51% for the second.

Going from `CCn1c(=O)c(C(=O)NCCCO)c(O)c2ccccc21` to `CC(C)c1nc2ccccc2n1CC(=O)N/N=C/c1cccc(O)c1`, the growth falls from 106% to 99.8%.

Compared with `CCn1c(Cc2ccccc2Nc2c(Cl)cccc2Cl)nnc1SCC(=O)Nc1cccc(OC)c1`, `Clc1ccccc1CNc1c2ccccc2nc2ccccc12` is lower in growth: 93.4% for the first, 27.2% for the second.

First: O=C1CCCN1C1CCN2CCCc3cccc1c32 (stereo not given)
Second: CC(C)CCSc1nc(-c2ccc(F)cc2)c(C#N)c(N2CCCCC2)n1
The growth of the first is higher: 108% for the first, 100% for the second.

Compared with `FC(F)(F)c1nn[nH]n1`, `O=C(N/N=C/c1ccc([N+](=O)[O-])cc1)c1ccccc1Nc1ccnc(C(F)(F)F)c1` is lower in growth: 101% for the first, 90.2% for the second.

First: O=S1(=O)NCCN1CCNc1nccc(-c2c(-c3cccc(O)c3)nc3sccn23)n1
Second: COc1cccc(-c2cc(-c3cccs3)c(C#N)c(=O)[nH]2)c1
The growth of the first is lower: 34.7% for the first, 103% for the second.

Going from `CSc1nc(N)c2[nH]c(-c3cc4ccccc4[nH]c3=O)nc2n1` to `CCC1N=C(N)N=C(N)N1c1ccc(Cl)cc1` (stereo not given), the growth falls from 102% to 79.5%.

Compared with `COc1cnc2c(c1)C(=O)c1c-2n(CCCN2CCN(C)CC2)c(=O)c2cc(Cl)ccc12`, `COc1cc(/C=C2\CN(C(=O)OC(C)(C)C)C/C(=C\c3ccc(O)c(OC)c3)C2=O)ccc1O` is higher in growth: 38% for the first, 99.4% for the second.

Going from `CCC(=O)OCc1ccc(OC)cc1` to `COc1cccc(NC(=O)OC(C)C)c1`, the growth falls from 112% to 92.8%.

Compared with `O=[N+]([O-])c1ccc(N/N=C\c2ccc(O)cc2O)nc1`, `NNc1ccc(S(N)(=O)=O)cc1` is higher in growth: 45% for the first, 104% for the second.

Going from `O=C(Nc1cccc(C2=NCCN2)c1)c1ccc(N=Nc2ccc(C(=O)Nc3cccc(C4=NCCN4)c3)cc2)cc1` to `O=C(O)C(CCc1ccccc1)NCc1ccccc1` (stereo not given), the growth rises from 47.9% to 104%.

Compared with `COc1cc(Nc2ncccc2/C=C/C(=O)c2cc(OC)c(OC)c(OC)c2)cc(OC)c1OC`, `COc1cc([N+](=O)[O-])cc(OC)c1OC` is higher in growth: 61.4% for the first, 117% for the second.

Going from `CC1(C)OC2OC3C(CN)OC(c4ccccc4)OC3C2O1` (stereo not given) to `C=CCOC(=O)C1=C(C)NC2=C(C(=O)CC(C)(C)C2)C1c1ccc(OC)cc1` (stereo not given), the growth falls from 110% to 105%.

First: Cc1cc([N+](=O)[O-])c(C)cc1N
Second: CN(C)c1ccc(/C=C\c2cccc[n+]2C)cc1
The growth of the first is higher: 110% for the first, 33.6% for the second.

`O=C(Nc1ccncc1)C(=O)c1cn(S(=O)(=O)c2cccc(Cl)c2F)c2ccccc12` was tested, and the growth was 8.25% (active).
With `COc1ccc(-c2cnnn2-c2nonc2-n2cccc2)cc1` the growth was -44.1% (active).
With `COc1ccc(/C=C(\C#N)c2cc(OC)c(OC)c(OC)c2)cc1` the growth was 0.449% (active).
For `COc1ccc(-c2cnc(-c3ccncc3-c3cccc(OC)c3)o2)cc1`, the growth was 4.88% (active).
In the case of `COc1cc(C2C(C#N)=C(N)Oc3cc4c(cc32)OCO4)cc2c1OCO2` (stereo not given), the growth is reported as -50.6% (active).
`COc1cnc2c(c1)C(=O)c1c-2n(CCCNC(C)C)c(=O)c2cc(Cl)ccc12` was tested, and the growth was -94.6% (active).
With `COc1cc(Cl)cc(-c2nn(C(=O)NCCN3CCOCC3)cc2-c2ccncc2)c1` the growth was 2.37% (active).
In the case of `O=S(=O)(Nc1ccc2ccccc2c1)N1CCCCC1`, the growth is reported as -0.27% (active).
